Assay outcomes as filed in PubChem BioAssay.
Wee1 stabilizer = inhibitors of human Wee1 degradation. P30291. HeLa Luc-Wee1K328M stability, luciferase luminescence; 100% = proteasome inhibitor MG132 effect. reporter increase, % at 5 µM. actives 1.2% (n = 220,000). AID 1321;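 active means activation above the mean of all tested compounds plus 3 SD, set per screening run, cut at about 8.8% in these data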;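 further: cells exposed to compound for 20 h before luminescence read; 0% = DMSO alone and 100% = MG132 at 30 µM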
Target sequence (P30291 whole entry K328M): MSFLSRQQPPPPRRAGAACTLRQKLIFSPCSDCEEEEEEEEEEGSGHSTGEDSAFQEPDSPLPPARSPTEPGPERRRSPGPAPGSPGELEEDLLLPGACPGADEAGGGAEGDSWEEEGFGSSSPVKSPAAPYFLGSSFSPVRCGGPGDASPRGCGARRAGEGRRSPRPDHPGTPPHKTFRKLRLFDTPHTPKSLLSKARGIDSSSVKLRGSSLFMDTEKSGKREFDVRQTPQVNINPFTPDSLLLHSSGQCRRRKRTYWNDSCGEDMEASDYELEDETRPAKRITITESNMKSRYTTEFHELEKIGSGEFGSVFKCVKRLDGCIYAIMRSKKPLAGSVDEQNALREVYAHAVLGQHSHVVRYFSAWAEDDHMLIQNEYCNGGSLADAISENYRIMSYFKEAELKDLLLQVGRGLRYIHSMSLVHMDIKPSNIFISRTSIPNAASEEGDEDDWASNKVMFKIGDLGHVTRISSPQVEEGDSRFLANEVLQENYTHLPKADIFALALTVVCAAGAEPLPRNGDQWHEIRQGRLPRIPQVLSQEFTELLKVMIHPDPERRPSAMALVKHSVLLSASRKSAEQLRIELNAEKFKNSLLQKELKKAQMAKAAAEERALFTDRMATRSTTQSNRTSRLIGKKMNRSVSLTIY
L929 necroptosis = L929 zVAD cell death inhibition; actives 0.38% (n = 220,000); L929 zVAD necroptosis rescue, ATP luminescence, 24 h; with zVAD 60 µM; AID 1377; viability rescue, % at 10 µM;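 active means activation, scaled between plate controls, above about 75%, limit read from the data; inactive means activation under that limit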;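 further: 0% = zVAD with DMSO and 100% = DMSO alone without zVAD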
HSV augment = HSV replication enhancement | HSV replication augmentation in cells, fold increase | maximum fold increase | actives 0.005% (n = 220,000) | AID 1956; in the data active means maximum fold increase above about 1.5; inconclusive means no clear call, values can overlap the other calls; tested in PC3 cells
V-ATPase pH = alters yeast V-ATPase proton transport. S. cerevisiae, pHLuorin cytosolic pH fluorescence. response, % at 10 µM. actives 0.37% (n = 350,000); in the data active means response mostly above about 7.3%, no sharp cut-off; inactive means mostly below about 5.4%; further: actives read high
TNF death inh = TNF-alpha cell death inhibition in Jurkat FADD-/- cells; Jurkat FADD-/- TNF necroptosis rescue, ATP luminescence, 24 h; 0 = TNF only, 100 = no-TNF cells; activation (protection from cell death), % at 10 µM; actives 0.068% (n = 220,000); AID 463075;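 active means activation, meaning protection from cell death, of at least 50% relative to plate controls; inactive means activation below 50%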;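 further: necroptosis triggered by 40 ng/mL TNF-alpha added together with compound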
VATPase regulator = regulators of yeast V-ATPase proton transport. shares compounds with V-ATPase pH. S. cerevisiae pHLuorin cytosolic pH. response, % at 10 µM. actives 2% (n = 980); in the data active means response above about 24%;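 further: plate controls were vehicle wells for no effect and positive control wells for full effect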
* = called active by the depositor; ! = a repeat was not active. In the library only some 1.4% were active in any assay of this set; here they are far more common.

Cc1ccc(C(=O)CSc2nnc(-c3ccccc3)o2)cc1 was read as Wee1 stabilizer -1, L929 necroptosis 0, HSV augment inactive, V-ATPase pH -1, TNF death inh -1 and VATPase regulator 2.
Screening O=C(CN(CC1CCCO1)C(=O)CCC(=O)Nc1ccccn1)NCC1CCCO1 (stereo not drawn) returned Wee1 stabilizer 1, L929 necroptosis 0, HSV augment inactive, V-ATPase pH 0 and TNF death inh -2.
`COc1ccc(C2=NS(=O)(=O)N(C)C(C(=O)NC3CCCCC3)=C2)cc1` gave V-ATPase pH 11* and VATPase regulator -4.
For Cc1nn(-c2ccc(F)cc2)c(C)c1/C=C/C(=O)N1CCNC(=O)C1 the results were Wee1 stabilizer 5, L929 necroptosis 0, HSV augment inactive, V-ATPase pH 9.3*, TNF death inh 1 and VATPase regulator 0.
Screening O=C(CSc1nnc(-c2ccccc2)o1)NC(=O)Cc1ccccc1 returned V-ATPase pH 4 and VATPase regulator 0.
For O=C(/C=C/c1ccco1)Nc1nnc(-c2ccco2)s1 the results were Wee1 stabilizer 1, L929 necroptosis 2, HSV augment inactive, V-ATPase pH -2 and TNF death inh -5.
`Clc1ccccc1CSC1=NCCCN1` gave Wee1 stabilizer -1, L929 necroptosis 0, HSV augment inactive, V-ATPase pH 1, TNF death inh 1 and VATPase regulator 1.
For Cn1cc(S(=O)(=O)N2CCCC(C(=O)O)C2)cn1 (stereo not drawn) the results were Wee1 stabilizer 4, L929 necroptosis 4, HSV augment inactive, V-ATPase pH 2 and TNF death inh 0.
COC(=O)Nc1ccc(S(=O)(=O)NNC(=O)c2c(O)c3ccccc3n(C)c2=O)cc1 was read as V-ATPase pH -2.
`COc1ccc(-n2nc([N+](=O)[O-])c(=NCCc3ccc(Cl)cc3)n2O)cc1` gave Wee1 stabilizer 2, L929 necroptosis 0, V-ATPase pH -1 and TNF death inh -5.
For O=C(COc1ccc(S(=O)(=O)N2CCCCC2)cc1)Nc1ccccc1F the results were V-ATPase pH 3.
`O=C(CSc1nnc(-c2ccc(F)cc2)o1)N1CCCCC1` gave V-ATPase pH 4.
`Clc1ccc(CSC2=NCCCN2)cc1Cl` gave Wee1 stabilizer 0, L929 necroptosis -1, HSV augment inactive, V-ATPase pH 2, TNF death inh 4 and VATPase regulator 0.
For O=C(O)CSc1nnc(-c2ccccc2)o1 the results were Wee1 stabilizer -2, L929 necroptosis 0, HSV augment inactive, V-ATPase pH 1, TNF death inh 1 and VATPase regulator -1.
For COc1ccc(CCNC(=O)CSc2nnc(-c3ccccc3)o2)cc1OC the results were HSV augment inactive, V-ATPase pH 11* and VATPase regulator 6.
COc1ccccc1CNS(=O)(=O)c1ccc2c(c1)CCCN2C(C)=O was read as V-ATPase pH 12* and VATPase regulator -18.
Screening C/C=C/c1cc(CN2CCN(c3ccc(OC)cc3)CC2)c(O)c(OC)c1 returned Wee1 stabilizer -1, L929 necroptosis 0, HSV augment inactive, V-ATPase pH -1 and TNF death inh 0.
CC(C)(C)NS(=O)(=O)c1ccc(NC(=O)Cc2ccccc2[N+](=O)[O-])cc1 was read as Wee1 stabilizer 0, L929 necroptosis 6, HSV augment inactive, V-ATPase pH 3 and TNF death inh 3.
Screening O=C(c1ccccc1)N1CCN(c2nc3ccc([N+](=O)[O-])cc3s2)CC1 returned Wee1 stabilizer 4, L929 necroptosis -1, HSV augment inactive, V-ATPase pH 16*, TNF death inh -5 and VATPase regulator -3.
Cc1nc(C(=O)Nc2ccc(Cl)cc2)sc1C1(C)CC(c2cccc([N+](=O)[O-])c2)=NO1 (stereo not drawn) was read as HSV augment inactive, V-ATPase pH 10.0* and VATPase regulator -4.
`O=C(CSc1nnc(-c2ccccc2)o1)N1CCCCC1` gave V-ATPase pH 1 and VATPase regulator -12.
O=[N+]([O-])c1ccc2nc(N3CCCC3)sc2c1 was read as V-ATPase pH 2.
`O=C(CCn1cccn1)Nc1ccc(-c2ccno2)cc1` gave V-ATPase pH -2.
`N#Cc1c(-c2ccccc2)c(-c2ccccc2)n(Cc2ccco2)c1NC(=O)c1cccs1` gave Wee1 stabilizer 0, L929 necroptosis 0, HSV augment inconclusive, V-ATPase pH 9.7*, TNF death inh -6 and VATPase regulator -6.
For Cc1ccccc1NC(=O)c1cc(=O)c2ccccc2o1 the results were Wee1 stabilizer 3, L929 necroptosis 0, HSV augment inactive, V-ATPase pH 3 and TNF death inh -4.
Screening O=C(CSc1nnc(-c2ccccc2)o1)N1CCCC1 returned V-ATPase pH -4 and VATPase regulator 0.
Screening NC(=O)CSc1nnc(-c2ccc3c(c2)OCO3)o1 returned Wee1 stabilizer 2, L929 necroptosis 3, HSV augment inactive, V-ATPase pH 5.5*, TNF death inh 0 and VATPase regulator 1.
Screening CCOC(=O)C1=C(C)NC(SCC(=O)OC)=C(C#N)C1c1ccc(C(=O)OC)cc1 (stereo not drawn) returned Wee1 stabilizer -2, L929 necroptosis 0, HSV augment inactive, V-ATPase pH 9.9*!, TNF death inh 0 and VATPase regulator -1.
Cc1ccc(NC(=O)c2ccc([N+](=O)[O-])o2)c(C)c1 was read as Wee1 stabilizer 3, L929 necroptosis 7, HSV augment inactive, V-ATPase pH -1 and TNF death inh -9.
O=C(CSc1n[nH]c(=O)[nH]c1=O)Nc1c(Cl)cc(Cl)cc1Cl was read as V-ATPase pH 13* and VATPase regulator -1.
Screening CCOc1ccc(NC(=O)CN(C)C(=O)Cc2n[nH]c(=O)c3ccccc23)cc1OCC returned V-ATPase pH 1.
`OCCN(CCO)Cc1csc2ccccc12` gave Wee1 stabilizer -1, L929 necroptosis 0, HSV augment inactive, V-ATPase pH 12*, TNF death inh 1 and VATPase regulator 0.
CCOC(=O)NC(Nc1ccc(S(N)(=O)=O)cc1)(C(=O)OCC)C(F)(F)F (stereo not drawn) was read as Wee1 stabilizer -2, L929 necroptosis 0, HSV augment inactive, V-ATPase pH 13*, TNF death inh 3 and VATPase regulator 2.
Screening O=C(Cc1c(Cl)cccc1Cl)OCC(=O)N1CCOCC1 returned V-ATPase pH 13* and VATPase regulator 3.
Screening NC(=O)c1cc(NC(=O)CCc2nc3ccccc3s2)cc(C(N)=O)c1 returned V-ATPase pH 9.6* and VATPase regulator 4.
Screening Cc1c(NC(=O)c2cccc(NC(=O)COc3ccccc3C#N)c2)c(=O)n(-c2ccccc2)n1C returned V-ATPase pH 15* and VATPase regulator 0.
